Reference: PubChem BioAssay (NCATS)
Unmarked numbers belong to inactive results. Records with an inconclusive call do not appear. The source made the active and inactive calls. Unless noted, calls come from the whole dose curve; as a rule, active = well fitted curve in either direction with a large enough effect (not every such curve was filed as active); inconclusive = small, poorly fitted or top-dose-only effect, or another doubt; inactive = flat fitted curve, though single readings scatter.

Legend:
[1] = molecular target: Lysosomal acid glucosylceramidase (Homo sapiens) (UniProt P04062); test: Glucocerebrosidase-p2 (AID 348; in the data active = potency below about 10 µM; note: potency is the fitted concentration of half-maximal effect); conditions: purified GBA, blue fluorogenic substrate, 40 min
Chain of Lysosomal acid glucosylceramidase (Homo sapiens) (P04062 whole entry, looked up): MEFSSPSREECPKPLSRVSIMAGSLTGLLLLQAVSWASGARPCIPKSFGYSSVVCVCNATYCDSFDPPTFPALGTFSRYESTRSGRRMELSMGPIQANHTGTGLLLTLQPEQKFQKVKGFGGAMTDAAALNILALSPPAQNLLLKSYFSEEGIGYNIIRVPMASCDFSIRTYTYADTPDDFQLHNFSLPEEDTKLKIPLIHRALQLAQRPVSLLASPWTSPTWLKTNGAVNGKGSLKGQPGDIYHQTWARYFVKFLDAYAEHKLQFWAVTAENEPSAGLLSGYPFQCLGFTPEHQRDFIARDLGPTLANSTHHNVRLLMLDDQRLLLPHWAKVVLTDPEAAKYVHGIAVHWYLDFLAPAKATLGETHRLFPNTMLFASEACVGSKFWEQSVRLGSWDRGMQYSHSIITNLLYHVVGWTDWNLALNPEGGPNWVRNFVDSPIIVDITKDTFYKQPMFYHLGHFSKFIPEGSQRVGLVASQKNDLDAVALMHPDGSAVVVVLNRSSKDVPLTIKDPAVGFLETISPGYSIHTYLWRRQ
Method in brief: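 Normal human glucocerebrosidase (0.2 nM) with blue fluorogenic substrate (80 uM final) in citrate/phosphate pH 5.9 with 10mM sodium taurocholate, 0.01% tween-20; 40 min RT, NaOH/glycine stop; fluorescence Ex 365/Em 440; AC50 from a titration from 0.6 nM upwards.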

[2] = NFAT Signaling Pathway (AID 444); conditions: Jurkat NFAT-bla M1, carbachol, beta-lactamase ratio, 5 h; at 7.69 µM (top of the series) unless noted;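 note: carbachol stimulus at about its EC50 of 1 µM final; % is set by controls: 0 for no effect and ±100 for the full control effect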
Method in brief: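 Jurkat cells with NFAT-driven β-lactamase reporter and co-expressed M1 receptor, stimulated with carbachol (final 1 uM, ~EC50), compound titration, 5 h at 37 °C. CCF4 loaded 1 h at RT; 460/530 nm ratio gave %activity and AC50.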

[3] = Stat Signaling Pathway (AID 446); conditions: ME-180 SIE beta-lactamase reporter, IL-6 stimulated, 5 h; at 7.69 µM (top of the series) unless noted;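 note: ME-180 cervical cancer cells given 40 pM IL-6 alongside compound; SIE-controlled beta-lactamase reporter measured as 460/530 nm FRET emission ratio; % is set by controls: 0 for no effect and ±100 for the full control effect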
Method in brief: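 Normalization used AC90 stimulation (300 pM IL-6) and AC90 inhibition (125 nM pan-JAK inhibitor at 40 pM IL-6). The underlying signal is SIE-driven beta-lactamase in ME-180 cells after 5 h IL-6 exposure with compound.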

[4] = molecular target: Glucocorticoid receptor (Homo sapiens) (UniProt P04150); test: GR-GFP Redistribution (AID 450;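 active = compounds whose dose series gives a full or clear partial fitted curve of increased nuclear translocation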; note: potency is the fitted concentration of half-maximal effect); conditions: U2OS GR-GFP nuclear translocation, laser cytometry, 2 h
Chain of Glucocorticoid receptor (Homo sapiens) (P04150 whole entry, looked up, the tested form may be a part): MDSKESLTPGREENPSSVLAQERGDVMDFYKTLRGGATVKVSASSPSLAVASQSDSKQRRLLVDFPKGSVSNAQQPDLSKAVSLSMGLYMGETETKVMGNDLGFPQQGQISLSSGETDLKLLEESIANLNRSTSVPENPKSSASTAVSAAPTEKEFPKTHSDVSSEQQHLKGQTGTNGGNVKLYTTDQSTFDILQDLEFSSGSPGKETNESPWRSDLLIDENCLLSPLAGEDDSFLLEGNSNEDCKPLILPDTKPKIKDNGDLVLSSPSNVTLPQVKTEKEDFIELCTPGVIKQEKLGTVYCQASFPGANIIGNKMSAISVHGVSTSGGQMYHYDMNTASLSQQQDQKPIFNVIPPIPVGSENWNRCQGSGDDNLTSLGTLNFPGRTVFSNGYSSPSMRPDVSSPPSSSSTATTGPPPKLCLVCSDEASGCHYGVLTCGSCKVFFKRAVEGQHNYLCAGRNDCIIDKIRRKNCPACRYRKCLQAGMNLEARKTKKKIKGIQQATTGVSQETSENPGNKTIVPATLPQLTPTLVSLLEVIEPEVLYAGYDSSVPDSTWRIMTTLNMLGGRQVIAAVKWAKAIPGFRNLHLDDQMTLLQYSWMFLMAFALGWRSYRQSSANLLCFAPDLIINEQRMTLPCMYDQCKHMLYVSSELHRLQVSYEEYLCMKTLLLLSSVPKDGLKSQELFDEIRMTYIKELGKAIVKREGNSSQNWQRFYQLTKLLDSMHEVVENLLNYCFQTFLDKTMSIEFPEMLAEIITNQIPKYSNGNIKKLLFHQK

[5] = molecular target: Glucocorticoid receptor (Homo sapiens) (UniProt P04150); test: GR-EFC Redistribution (AID 451; calls by dose curve; note: potency is the fitted concentration of half-maximal effect); conditions: CHO-K1 GR-EFC translocation, beta-gal luminescence, 2 h
Method in brief: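 CHO-K1 cells expressing nuclear EA and GR-ED fragments of b-gal; compounds titrated up to 46 uM final, 2 h at 37 C. GR nuclear translocation read as complemented b-gal luminescence after 1 h RT detection.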

[6] = molecular target: Mitogen-activated protein kinase 10 (Mus musculus) (UniProt Q61831); test: JNK3 AlphaScreen Assay (AID 530); conditions: JNK3 lysate, c-Jun phosphorylation; series mostly up to 11.4 µM;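 note: kinase came from lysate of stimulated human HepG2 cells; signal reports phosphorylation of biotinylated GST-cJun 1-79 at Ser73 with 10 µM ATP; % is set by controls: 0 for no effect and ±100 for the full control effect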
Method in brief: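 HepG2 lysate (IL-1b/TNFa pre-activated) + biotin-GST-cJun 1-79 + anti-pSer73 cJun; cpd titration, 15 min RT; ATP 10 uM start; Tris pH 7.6, MgCl2, DTT, vanadate; beads in EDTA buffer; AlphaScreen.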

[7] = molecular target: 3',5'-cyclic-AMP phosphodiesterase 4B (Homo sapiens) (UniProt Q07343); test: qHTS Assay for Inhibitors of PDE-IV (AID 607; active = well fitted activation curve with a large enough effect in the main read-out, with a control signal flat, not every such curve was filed as active; note: % of control where 0% means no effect); conditions: HEK293 ACTOne CNG channel cells, membrane potential fluorescence; series mostly up to 22.9 µM
Chain of 3',5'-cyclic-AMP phosphodiesterase 4B (Homo sapiens) (Q07343 whole entry, looked up): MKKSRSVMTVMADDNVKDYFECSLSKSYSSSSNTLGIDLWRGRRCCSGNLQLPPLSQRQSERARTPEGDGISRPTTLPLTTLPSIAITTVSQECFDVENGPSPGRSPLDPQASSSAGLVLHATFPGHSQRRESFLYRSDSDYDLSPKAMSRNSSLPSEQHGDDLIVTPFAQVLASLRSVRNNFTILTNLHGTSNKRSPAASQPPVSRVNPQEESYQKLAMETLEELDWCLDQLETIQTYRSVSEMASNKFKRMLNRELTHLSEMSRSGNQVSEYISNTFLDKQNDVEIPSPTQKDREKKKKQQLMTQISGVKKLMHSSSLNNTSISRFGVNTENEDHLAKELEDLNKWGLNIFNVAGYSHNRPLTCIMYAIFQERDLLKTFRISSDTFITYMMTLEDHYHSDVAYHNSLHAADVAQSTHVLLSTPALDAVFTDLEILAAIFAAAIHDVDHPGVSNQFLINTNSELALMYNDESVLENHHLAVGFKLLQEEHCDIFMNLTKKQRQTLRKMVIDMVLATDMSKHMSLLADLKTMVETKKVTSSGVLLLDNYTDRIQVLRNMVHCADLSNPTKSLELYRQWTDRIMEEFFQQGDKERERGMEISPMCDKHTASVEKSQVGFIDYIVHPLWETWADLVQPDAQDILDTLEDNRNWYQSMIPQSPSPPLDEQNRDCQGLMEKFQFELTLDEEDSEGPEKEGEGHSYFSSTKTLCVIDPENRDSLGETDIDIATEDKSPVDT
Method in brief: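 HEK293 ACTOne cells with CNG channel (1000/well), endogenous PDE4; membrane potential dye, compounds up to 22.9 uM final. Fluorescence Ex 535/Em 590; RO 20-1724 (100 uM final) as reference.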

[8] = molecular target: Cytochrome P450 1A2 (Homo sapiens) (UniProt P05177); test: p450-cyp1a2 (AID 410; calls by dose curve; note: potency is the fitted concentration of half-maximal effect); conditions: recombinant CYP1A2, luciferin-ME demethylation, luminescence; series mostly up to 11.4 µM
Chain of Cytochrome P450 1A2 (Homo sapiens) (P05177 whole entry, looked up): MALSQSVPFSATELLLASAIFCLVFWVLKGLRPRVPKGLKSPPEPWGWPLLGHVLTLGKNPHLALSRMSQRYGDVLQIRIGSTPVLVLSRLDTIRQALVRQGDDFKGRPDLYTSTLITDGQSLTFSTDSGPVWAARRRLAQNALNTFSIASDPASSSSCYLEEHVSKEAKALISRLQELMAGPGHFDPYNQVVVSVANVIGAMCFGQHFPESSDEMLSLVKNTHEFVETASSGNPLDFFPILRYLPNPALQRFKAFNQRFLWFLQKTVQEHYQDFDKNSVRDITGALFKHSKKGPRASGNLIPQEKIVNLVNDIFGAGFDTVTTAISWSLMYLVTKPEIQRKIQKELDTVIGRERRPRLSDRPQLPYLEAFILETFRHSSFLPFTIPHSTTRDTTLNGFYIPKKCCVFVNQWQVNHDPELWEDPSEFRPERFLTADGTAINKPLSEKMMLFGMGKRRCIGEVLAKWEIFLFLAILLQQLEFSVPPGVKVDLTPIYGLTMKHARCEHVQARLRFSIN
Method in brief: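 Read-out is luminescence from luciferin produced by CYP1A2 demethylation of Luciferin-ME (100uM, at Km). Detection reagent stopped the 60 min NADPH-dependent reaction; signals were normalized to 57 uM furafylline.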

[9] = molecular target: Cytochrome P450 3A4 (Homo sapiens) (UniProt P08684); test: qHTS Assay for Activators of Cytochrome P450 3A4 (AID 885; active = well fitted curve in the direction sought with a large enough effect; an effect the other way counts as inactive or inconclusive; note: nearly all actives have a fitted effect of over 65% in size); conditions: recombinant CYP3A4, Luciferin-PPXE luminescence, 60 min; series mostly up to 11.4 µM
Chain of Cytochrome P450 3A4 (Homo sapiens) (P08684 whole entry, looked up): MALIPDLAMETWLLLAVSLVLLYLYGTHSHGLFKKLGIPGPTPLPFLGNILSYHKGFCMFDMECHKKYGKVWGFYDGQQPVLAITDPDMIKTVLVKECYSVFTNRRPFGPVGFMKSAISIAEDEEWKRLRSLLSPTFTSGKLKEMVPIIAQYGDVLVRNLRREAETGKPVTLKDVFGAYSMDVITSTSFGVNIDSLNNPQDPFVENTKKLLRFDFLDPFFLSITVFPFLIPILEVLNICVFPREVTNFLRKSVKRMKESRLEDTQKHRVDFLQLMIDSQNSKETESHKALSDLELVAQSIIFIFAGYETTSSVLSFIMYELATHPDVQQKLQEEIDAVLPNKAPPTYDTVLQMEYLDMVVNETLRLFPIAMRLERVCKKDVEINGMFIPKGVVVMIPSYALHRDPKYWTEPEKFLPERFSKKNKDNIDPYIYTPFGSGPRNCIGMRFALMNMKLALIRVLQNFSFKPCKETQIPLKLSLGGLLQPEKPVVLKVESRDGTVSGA
Method in brief: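 Human CYP3A4 dealkylates Luciferin-PPXE to luciferin, which luciferase detection converts to light. Substrate was at its KM (25uM), buffer 200mM KPO4, reaction 60 min at RT.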

[10] = Confirmation and Secondary Assay for Modulators of Hemoglobin Beta Chain Splicing at IVS2 654 locus (AID 910; active = well fitted curve in the direction sought with a large enough effect; an effect the other way counts as inactive or inconclusive;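 note: HeLa cells stably carrying EGFP split by mutant beta-globin IVS2-654 intron; % of control where 0% means no effect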); conditions: HeLa EGFP-654 splicing reporter, GFP fluorescence, 48 h; series mostly up to 38.3 µM
Method in brief: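 HeLa cells stably expressing EGFP interrupted by β-globin IVS2-654 intron, seeded overnight in Opti-MEM/2% FCS, then treated 2 days at 37 °C. Restored splicing read as total peak GFP intensity per well by laser scanning cytometry (488 nm excitation, 500–520 nm emission); 500 nM antisense PNA as control.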

[11] = Confirmation and Secondary Assay for Modulators of Hemoglobin Beta Chain Splicing at IVS2 705 locus (AID 930; active = well fitted curve in the direction sought with a large enough effect; an effect the other way counts as inactive or inconclusive;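 note: HeLa cells stably expressing the EGFP-705 splicing reporter; GFP fluorescence per well restored by corrected splicing of the IVS2-705 intron in EGFP; % of control where 0% means no effect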); conditions: HeLa EGFP-705 splicing reporter, GFP fluorescence, 48 h; series mostly up to 38.3 µM
Method in brief: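 HeLa EGFP-705 reporter; 500 cells/well, o/n 37C 5% CO2; cpd 2 d; 488 ex/500-520 em laser scan; total peak GFP intensity/well. Ref: 500 nM […] antisense PNA.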

[12] = qHTS Assay for Identification of Small Molecule Agonists for Hypoxia Response Element Signaling Pathway (AID 914; active = well fitted activation curve with a large enough effect in the signal ratio, with a control signal flat, not every such curve was filed as active; the % refers to the signal ratio; note: potency is the fitted concentration of half-maximal effect); conditions: ME-180 (cervical carcinoma) HRE-bla reporter, beta-lactamase ratio, CoCl2, 17 h; activation: stronger effect = higher value
Method in brief: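 Read-out: CCF4 FRET ratio of 460nm to 530nm emission (excitation 405nm) after 2.5 hours at room temperature, taken from HRE-bla ME-180 cells that had been exposed to compound and EC50 CoCl2 for 17 hours.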

[13] = molecular target: Cytochrome P450 2C9 (Homo sapiens) (UniProt P11712); test: qHTS Assay for Inhibitors and Substrates of Cytochrome P450 2C9 (AID 883; active = well fitted curve in the direction sought with a large enough effect; an effect the other way counts as inactive or inconclusive; note: potency is the fitted concentration of half-maximal effect; nearly all actives have a fitted effect of over 60% in size); conditions: recombinant CYP2C9, luciferin-H luminescence, 60 min; series mostly up to 11.4 µM
Chain of Cytochrome P450 2C9 (Homo sapiens) (P11712 whole entry, looked up): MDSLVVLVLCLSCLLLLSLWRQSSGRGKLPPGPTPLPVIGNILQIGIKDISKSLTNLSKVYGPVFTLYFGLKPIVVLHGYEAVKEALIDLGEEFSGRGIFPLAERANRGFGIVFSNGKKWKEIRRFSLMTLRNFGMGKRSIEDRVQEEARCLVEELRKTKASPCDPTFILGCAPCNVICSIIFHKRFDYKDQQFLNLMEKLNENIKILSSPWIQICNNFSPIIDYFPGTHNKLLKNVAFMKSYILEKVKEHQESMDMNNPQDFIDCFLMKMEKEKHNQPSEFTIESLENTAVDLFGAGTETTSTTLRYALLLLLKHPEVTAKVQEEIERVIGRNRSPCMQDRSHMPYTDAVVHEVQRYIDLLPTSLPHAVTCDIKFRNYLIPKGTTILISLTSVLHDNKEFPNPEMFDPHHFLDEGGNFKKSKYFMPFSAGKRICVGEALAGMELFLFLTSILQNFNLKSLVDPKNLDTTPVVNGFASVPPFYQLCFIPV
Method in brief: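 Human CYP2C9 (10nM) with Luciferin-H at 100uM (its KM) in 25mM KPO4; compound preincubated 10 min at 37C, then NADPH regeneration for 60 min at 37C. Luciferin read by luminescence after detection reagent; normalized to 57uM sulphaphenazole as full inhibition.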

[14] = molecular target: Cytochrome P450 2D6 (Homo sapiens) (UniProt P10635); test: qHTS Assay for Inhibitors and Substrates of Cytochrome P450 2D6 (AID 891; active = well fitted curve in the direction sought with a large enough effect; an effect the other way counts as inactive or inconclusive; note: potency is the fitted concentration of half-maximal effect; nearly all actives have a fitted effect of over 60% in size); conditions: recombinant CYP2D6, luciferin-ME EGE luminescence; series mostly up to 11.4 µM
Chain of Cytochrome P450 2D6 (Homo sapiens) (P10635 whole entry, looked up): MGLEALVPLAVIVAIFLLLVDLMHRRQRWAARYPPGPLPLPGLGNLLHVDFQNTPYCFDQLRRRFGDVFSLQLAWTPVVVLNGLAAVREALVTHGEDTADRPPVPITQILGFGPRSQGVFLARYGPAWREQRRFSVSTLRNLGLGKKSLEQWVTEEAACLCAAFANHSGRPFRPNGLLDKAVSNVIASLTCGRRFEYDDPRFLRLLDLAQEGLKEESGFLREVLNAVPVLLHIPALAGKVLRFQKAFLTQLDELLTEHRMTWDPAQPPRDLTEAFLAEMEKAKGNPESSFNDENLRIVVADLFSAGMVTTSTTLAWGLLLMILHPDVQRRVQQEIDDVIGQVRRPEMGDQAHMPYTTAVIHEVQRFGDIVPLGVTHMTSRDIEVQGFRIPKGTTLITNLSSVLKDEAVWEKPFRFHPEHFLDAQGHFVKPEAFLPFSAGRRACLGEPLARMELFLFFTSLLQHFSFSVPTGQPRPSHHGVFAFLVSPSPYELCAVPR
Method in brief: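 Luminescent read-out of luciferin formed by 5 nM human CYP2D6 demethylating 30 uM Luciferin-ME EGE (Km level) over 60 min at room temperature after NADPH regeneration addition. Data normalized to full inhibition by 1.43 uM quinidine.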

[15] = molecular target: Cytochrome P450 2C19 (Homo sapiens) (UniProt P33261); test: qHTS Assay for Inhibitors and Substrates of Cytochrome P450 2C19 (AID 899; active = well fitted curve in the direction sought with a large enough effect; an effect the other way counts as inactive or inconclusive; note: potency is the fitted concentration of half-maximal effect; nearly all actives have a fitted effect of over 60% in size); conditions: recombinant CYP2C19, luciferin-H EGE luminescence; series mostly up to 11.4 µM
Chain of Cytochrome P450 2C19 (Homo sapiens) (P33261 whole entry, looked up): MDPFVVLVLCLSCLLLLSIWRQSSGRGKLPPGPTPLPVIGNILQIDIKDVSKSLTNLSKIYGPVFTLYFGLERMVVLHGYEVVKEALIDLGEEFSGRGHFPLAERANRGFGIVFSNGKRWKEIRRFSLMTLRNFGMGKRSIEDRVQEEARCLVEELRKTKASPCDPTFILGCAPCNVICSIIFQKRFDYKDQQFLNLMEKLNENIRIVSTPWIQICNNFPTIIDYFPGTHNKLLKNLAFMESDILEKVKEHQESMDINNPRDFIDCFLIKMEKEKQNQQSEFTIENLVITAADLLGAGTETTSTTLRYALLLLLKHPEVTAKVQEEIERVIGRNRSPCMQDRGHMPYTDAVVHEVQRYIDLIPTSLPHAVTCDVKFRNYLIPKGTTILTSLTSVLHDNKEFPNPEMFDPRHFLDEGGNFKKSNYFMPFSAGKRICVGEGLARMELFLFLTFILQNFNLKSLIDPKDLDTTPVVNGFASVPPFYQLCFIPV
Method in brief: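 5 nM human CYP2C19 with 10uM Luciferin-H EGE (at KM) in 50mM KPO4, compound preincubated 10 min at 37C, then NADPH regeneration for 60 min at 37C. Luciferin read by luminescence after detection reagent; normalized to 57uM ketoconazole as full inhibition.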

Compound | Potency [1] | activity change, negative = inhibition [2] | activity, negative = inhibition [3] | Potency [4] | Potency [5] | Potency [6] | Potency [7] | Potency [8] | Potency [9] | outcome [10] | outcome [11] | Potency [12] | Potency [13] | Potency [14] | Potency [15]
OCCN[C@@H]1c2cc(Cl)ccc2-c2c(Cl)cc(Cl)cc21 | > 11.4 µM | -8.6% | 4.1% | > 46 µM | > 9.22 µM | inactive | inactive | – | – | – | – | – | – | – | –
Cc1cccc(CNc2nc(-c3cccnc3)nc3ccccc23)c1 | > 11.4 µM | – | – | > 46 µM | > 46 µM | inactive | – | 0.631 µM (active) | inactive | inactive | inactive | – | – | – | –
N#CCCn1c(=O)c(-c2cccs2)nc2cnc(Oc3cccc(Cl)c3)nc21 | > 11.4 µM | – | – | > 9.22 µM | > 46 µM | inactive | – | 3.16 µM (active) | inactive | – | – | 1.58 µM (active) | – | – | –
CN(Cc1ccccc1)Cn1ccnc1 | > 11.4 µM | -1.18% | 10.2% | > 46 µM | > 9.22 µM | inactive | inactive | – | inactive | – | – | – | 2.51 µM (active) | 0.794 µM (active) | 2 µM (active)
